Rows were chosen to be rich in hits. Some 4.7% of all compounds tested hit in one or more screens of this group.
rCAG binder: binds r(CAG) RNA repeats | r(CAG) RNA repeat, TO-PRO-1 dye displacement fluorescence | inhibition, % at 3 µM | hit rate 1.3% among 370,000 | AID 651821;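 active = inhibition above the plate cutoff, the mean of all test compounds on that plate plus 3 SD, cut at about 35% in these data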;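 note: 0% = DMSO alone and 100% = 100 µM mitoxantrone as full dye displacement; higher means more dye released from RNA so lower well fluorescence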
KLK7 zymogen act: proKLK7 (human) activation, primary screen. P49862. purified proKLK7, EDANS-DABCYL substrate fluorescence; 100% is mature enzyme control, 0% vehicle. activation, % at 7 µM. hit rate 0.9% among 370,000. AID 652039;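 active = activation above the mean of all tested compounds plus 3 SD, computed per campaign excluding outliers beyond control limits, cut at about 13% in these data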
Target sequence (P49862 whole entry, looked up): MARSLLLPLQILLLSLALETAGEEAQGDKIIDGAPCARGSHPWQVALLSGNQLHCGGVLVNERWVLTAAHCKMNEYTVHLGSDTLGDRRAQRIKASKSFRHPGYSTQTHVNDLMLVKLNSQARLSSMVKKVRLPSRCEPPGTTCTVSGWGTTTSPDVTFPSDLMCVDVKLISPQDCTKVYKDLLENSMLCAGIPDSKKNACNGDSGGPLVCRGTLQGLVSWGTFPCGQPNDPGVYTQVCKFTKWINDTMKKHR
MPTP block: permeability transition pore inhibition | isolated mouse mitochondria, Ca2+ swelling absorbance, 30 min | inhibition, % at 10 µM | hit rate 1.4% among 360,000 | AID 602449;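 active = inhibition of 50% or more, scaled per plate between neutral and stimulator controls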;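 note: 0% = DMSO wells given calcium and 100% = 1 mM EGTA wells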
ADAM10 inh: inhibits human ADAM10. O14672. recombinant ADAM10, EDANS/DABCYL FRET peptide cleavage, 3 h. inhibition, % at 7 µM. hit rate 0.62% among 370,000;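 active = inhibition above a per-campaign cutoff equal to the mean of compounds falling between control-based bounds plus 3 SD, cut at about 20% in these data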;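 note: 0% = DMSO wells while the 100% control is not disclosed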
ADAM17 inh: inhibits human ADAM17; recombinant ADAM17, EDANS/DABCYL FRET peptide cleavage; inhibition, % at 6.95 µM; hit rate 0.83% among 370,000;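 active = inhibition above the mean of compounds lying between control limits plus 3 SD, set per campaign, cut at about 8.5% in these data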;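 note: 0% = DMSO-only wells as the low control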
DSG3 Ab inh: inhibitors of pemphigus antibody binding to human desmoglein-3; P32926; DSG3-coupled beads, scFv-anti-DSG3-GFP binding, flow cytometry; stronger effect = lower value; binding (percent of control), % at 10 µM; hit rate 0.48% among 310,000; AID 588358;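 active = binding more than 3 SD below its plate's average and above zero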
rCAG bind conf: r(CAG) RNA repeat binding, confirmation; shares compounds with rCAG binder; inhibition, % at 3 µM; AID 652065; hit rate 70% among 4,300; TO-PRO-1 dye displacement fluorescence;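 active = inhibition above a per-plate cutoff, the mean inhibition of sample wells plus 3 SD, cut at about 35% in these data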;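 note: loss of TO-PRO-1 fluorescence as compound displaces dye from 1x1 AA loop RNA; 0% = DMSO only wells and 100% = 100 µM mitoxantrone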
DNA CAG counter: disrupts DNA CAG TO-PRO-1 complex, flagging rCAG hits; shares compounds with rCAG binder; d(CAG) DNA oligo TO-PRO-1 dye displacement, fluorescence; inhibition, % at 3 µM; hit rate 94% among 4,300;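 active = inhibition above its plate's cutoff, the mean test-well inhibition plus 3 SD, cut at about 4.8% in these data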;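 note: 0% = DNA dye mix with DMSO and 100% = 100 µM mitoxantrone; hits displace the dye from DNA and so lower well fluorescence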
DNA CAG DR: DNA CAG dye complex inhibition, dose response counter-screen. IC50, µM. shares compounds with rCAG binder. hit rate 20% among 250. AID 686960. DNA CAG/GTC duplex TO-PRO-1 dye displacement fluorescence; in the data active = IC50 below about 10 µM
The depositor's hits bear a star; i = inactive; . = no result given.

SMILES | rCAG binder | KLK7 zymogen act | MPTP block | ADAM10 inh | ADAM17 inh | DSG3 Ab inh | rCAG bind conf | DNA CAG counter | others
O=C(NCC(c1cccs1)N1CCOCC1)c1ccccc1NS(=O)(=O)c1ccc(Cl)cc1 (centres undefined) | 50.4* | 0.1 | 26.5 | 2.1 | 0.4 | 106.2 | 61.1* | 22.6*
COc1ccccc1NS(=O)(=O)c1cccc(C(=O)NN)c1 | 10.6 | -0.1 | -2.8 | 3.4 | -1.0 | 102.8 | . | .
O=C(Nc1cccc(C(=O)O)c1)/C(=C/c1ccc2c(c1)OCO2)NC(=O)c1cccc(Br)c1 | 42.1* | 0.4 | -0.1 | 5.2 | -0.7 | 97.5 | 25.0 | 6.1*
Cc1oc2c(C)c3oc(=O)c(CCC(=O)N4CCC(C(=O)NCCC(=O)O)(c5ccccc5)CC4)c(C)c3cc2c1C | 35.4* | 11.0 | -2.6 | -286.1 | -101.8 | 99.4 | 57.8* | 16.3*
C[C@H](O)[C@@H]1C(=O)N2CCc3c([nH]c4c(-c5ccccc5)cccc34)[C@@H]2C[C@@H]1N(C)C(=S)Nc1ccc(C#N)cc1 | 6.6 | -4.0 | . | -165.5 | -45.5 | . | . | .
CCOc1ccc(-c2n[nH]c(C)c2-c2ccccc2OC)c(O)c1 | 6.1 | 0.3 | 2.0 | 19.1 | 4.3 | 99.8 | . | .
O=C(NCC(c1ccco1)N1CCCCC1)c1ccc(S(=O)(=O)Nc2ccccc2Cl)cc1 (centres undefined) | 43.1* | -0.6 | 1.0 | -4.3 | -1.5 | 122.7 | 38.8* | 8.8*
O=C1CC(=O)N(C2CCCCC2)C(=O)N1c1ccccc1S(=O)(=O)Oc1ccccc1 | 58.8* | -0.6 | 0.0 | 6.4 | -1.1 | . | 26.0 | 8.0*
O=c1c2cccc(Cl)c2nc2n1Cc1ccccc1-2 | -1.5 | 0.0 | 5.8 | 6.0 | -1.9 | 98.6 | . | .
Nc1c(C(=O)Nc2ccccc2F)sc2nc(-c3ccco3)ccc12 | 55.2* | -10.6 | -1.5 | -442.8 | -132.9 | 89.8 | 72.9* | 35.2*
Nc1cc(Cl)ccc1C(=O)OCC(=O)NC1CCS(=O)(=O)C1 (centres undefined) | 0.7 | 1.6 | 2.4 | i | -170.0 | 99.9 | . | .
CCn1cc(C(=O)N2CCN(c3ccc(F)cc3)CC2)c(=O)c2ccc(C)nc21 | -1.6 | -0.7 | . | 0.5 | 0.7 | . | . | .
CC1(C(=O)NS(=O)(=O)c2ccc(C#N)cc2)CCN1C(=O)c1ccccc1CCc1ccccc1 (centres undefined) | 48.1* | -0.1 | 1.7 | -4.4 | 1.3 | . | 45.5* | 11.0*
Cc1oc2c(cc(NS(=O)(=O)c3ccc(C(C)C)cc3)c3ccccc32)c1C(=O)O | 54.1* | -0.7 | -1.3 | 6.4 | 1.1 | 91.1 | 62.6* | 28.0*
CCC(=O)N1CC2(CC(c3cccc(NC(=O)CC(c4ccccc4)c4ccccc4)c3)=NO2)C[C@H]1C(N)=O (some centres undefined) | 4.7 | 0.0 | -1.6 | 6.9 | 3.5 | 99.6 | . | .
CN(C(=O)COC(=O)CSc1ccc([N+](=O)[O-])cc1)c1ccccc1 | 0.3 | 0.0 | 1.2 | 1.6 | 0.6 | 101.3 | . | .
Cc1cccc(S(=O)(=O)NC(=O)C2(C)CCN2C(=O)C/C=C/c2ccccc2)c1 (centres undefined) | 14.4 | -0.4 | 1.3 | -12.2 | -8.8 | . | . | .
CCCc1cc2c(OC(=O)CC)c(-c3ccc(C(=O)OCC)o3)c(=O)oc2cc1OC | 38.4* | 6.0 | 17.1 | i | -328.2 | 95.8 | 32.9 | 6.8*
C=CCOc1cccc(C2C(C(=O)c3cc4ccccc4o3)=C(O)C(=O)N2c2cc(C)on2)c1 (centres undefined) | 65.8* | 3.2 | 1.1 | -2.5 | -4.1 | 92.4 | 76.4* | 39.9*
Fc1ccc(-c2nc3ccc(Br)cn3c2Cc2cccc(F)c2)cc1 | 48.1* | 0.1 | -1.0 | 4.9 | 2.5 | . | 33.9 | 9.0*
CN(CC(=O)Nc1ccccc1)CC(=O)Nc1ccccc1Cl | -2.1 | -0.4 | 0.6 | -12.1 | -1.9 | 96.1 | . | .
O=C(Nc1ccc(F)cc1)C(c1cccc(F)c1)N1CCN(Cc2c(F)cccc2Cl)CC1 (centres undefined) | 3.7 | 0.4 | -1.0 | -0.6 | 3.5 | . | . | .
Cc1nn(CCc2nc(-c3ccco3)cs2)c2[nH]c(=O)cc(C(F)(F)F)c12 | 58.0* | -0.2 | 0.1 | -8.7 | -2.5 | 99.0 | 12.8 | 1.2
COc1ccccc1NC(=O)c1ccc(NS(=O)(=O)c2ccc(F)c(Cl)c2)cc1 | 44.1* | 0.0 | 19.7 | -0.1 | 1.3 | 103.2 | 54.2* | 13.7*
